According to PubChem BioAssay (EPA / NIEHS):
“And” between values parts separate entries of the source, which are not always exact repeats. Equal values may be shown once. Records with an inconclusive call do not appear. Where a structure was tested more than once in an assay, its records may differ in their call. The source made the active and inactive calls. The calls were made as follows: active = hit-call score of the fitted dose curve at least 0.9, where 1 is the maximum; inconclusive = response in the unintended direction; inactive = score below 0.9.

Assays:
[1] = test system: turtle Estrogen Receptor (ERa), gene 101933533; test: ATG_trERa_XSP2: Attagene TRANS-FACTORIAL Multi-Species (XSP2) HepG2 Assay for turtle Estrogen Receptor (ERa) (AID 2283812);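 also: actives raise reporter signal above DMSO so AC50 reflects agonist activity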
Procedure, shortened: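 Readout is reporter mRNA quantified by RT-PCR with capillary electrophoresis after 24 h compound exposure, increase relative to DMSO. Uses transiently transfected human HepG2 liver cells carrying a chimeric turtle ERa-Gal4 receptor driving GAL4-UAS reporters.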

[2] = target: zebrafish Estrogen Receptor (ER1), esr1 (gene 259252) (UniProt P57717); test: ATG_zfER1_XSP2: Attagene TRANS-FACTORIAL Multi-Species (XSP2) HepG2 Assay for zebrafish Estrogen Receptor (ER1) (AID 2283816)
Procedure, shortened: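 After 24 h compound exposure, RNA from transfected HepG2 cells was reverse-transcribed and reporter transcripts resolved by capillary electrophoresis. The TRANS format reads exogenous zebrafish ER1-Gal4 chimera activity on GAL4-UAS elements; gain of signal against DMSO.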

[3] = target: chicken Estrogen Receptor (ERa), ESR1 (gene 396099) (UniProt P06212); test: ATG_chERa_XSP2: Attagene TRANS-FACTORIAL Multi-Species (XSP2) HepG2 Assay for chicken Estrogen Receptor (ERa) (AID 2283817);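 also: actives raise reporter signal above DMSO so AC50 reflects ER activation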
Procedure, shortened: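 Exogenous chicken ERa-Gal4 chimera activity was assessed in transfected human liver HepG2 cells after 24 h of treatment. Induced reporter mRNA was quantified fluorescently by capillary electrophoresis, with DMSO as baseline.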

[4] = test system: zebrafish Estrogen Receptor (ER2a), gene 317734; test: ATG_zfER2a_XSP2: Attagene TRANS-FACTORIAL Multi-Species (XSP2) HepG2 Assay for zebrafish Estrogen Receptor (ER2a) (AID 2283818);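 also: hits raise reporter mRNA so AC50 reflects activation of zebrafish ER2a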
Procedure, shortened: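 Multiplexed trans-reporter readout: RT-PCR then capillary electrophoresis of reporter transcripts after 24 h compound treatment. Human HepG2 carries transfected zebrafish ER2a-Gal4 chimera; 3 nM 6-alpha-fluorotestosterone plus 1.5 nM norgestrel present. Induction scored against DMSO.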

[5] = test system: frog Estrogen Receptor (ER), gene 398734; test: ATG_frER1_XSP2: Attagene TRANS-FACTORIAL Multi-Species (XSP2) HepG2 Assay for frog Estrogen Receptor (ER) (AID 2283821);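 also: hits raise reporter mRNA above DMSO baseline so potency means agonist or activator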
Procedure, shortened: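 Gain-of-signal mRNA reporter assay, HepG2 human liver cells, 24 h dosing; transcripts read by fluorescent RT-PCR fragment analysis, DMSO as negative control.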

[6] = test system: zebrafish Estrogen Receptor (ER2b), gene 317733; test: ATG_zfER2b_XSP2: Attagene TRANS-FACTORIAL Multi-Species (XSP2) HepG2 Assay for zebrafish Estrogen Receptor (ER2b) (AID 2283823);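 also: fitted upward as reporter gain over DMSO so potency reflects activation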
Procedure, shortened: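 Transcriptional induction measured as reporter mRNA (RT-PCR, fluorescent capillary electrophoresis) in transiently transfected HepG2 cells after 24 h dosing; DMSO served as negative control and baseline.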

[7] = test system: frog Estrogen Receptor (ER2), gene 100174814; test: ATG_frER2_XSP2: Attagene TRANS-FACTORIAL Multi-Species (XSP2) HepG2 Assay for frog Estrogen Receptor (ER2) (AID 2283828)
Procedure, shortened: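 Induction of reporter mRNA, baseline set by DMSO, is the endpoint. The panel was run in transfected HepG2 cells over 24 h, with 3 nM 6-alpha-fluorotestosterone and 1.5 nM norgestrel present to stimulate androgen receptor.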

[8] = target: Peroxisome proliferator-activated receptor gamma (Homo sapiens) (UniProt P37231); test: ATG_hPPARg_XSP2: Attagene TRANS-FACTORIAL Multi-Species (XSP2) HepG2 Assay for human Peroxisome Proliferator-activated Receptor gamma (PPARg) (AID 2283829);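 also: actives raise reporter mRNA above DMSO so AC50 reflects PPARg activation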
Procedure, shortened: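 Human HepG2 cells carried transiently transfected Gal4 reporter units and were treated with chemical for 24 h alongside androgen-receptor stimulants (3 nM 6-alpha-fluorotestosterone, 1.5 nM norgestrel). Reporter transcripts were detected by RT-PCR with capillary electrophoresis, analysed in the positive direction against DMSO.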

[9] = target: human Thyroid hormone Receptor beta (TRb), THRB (gene 7068) (UniProt P10828); test: ATG_hTRb_XSP1: Attagene TRANS-FACTORIAL Multi-Species (XSP1) HepG2 Assay for human Thyroid hormone Receptor beta (TRb) (AID 2283808)
Procedure, shortened: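 Readout is reporter mRNA induction measured by RT-PCR, fluorescent labelling and capillary electrophoresis, fitted upward relative to DMSO. Transiently transfected human HepG2 cells expressing NR-Gal4 chimeras were dosed for 24 h, medium containing 3 nM 6-alpha-fluorotestosterone.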

[10] = target: zebrafish Thyroid Hormone Receptor beta (TRb), thrb (gene 30607) (UniProt Q9PVE4); test: ATG_zfTRb_XSP1: Attagene TRANS-FACTORIAL Multi-Species (XSP1) HepG2 Assay for zebrafish Thyroid Hormone Receptor beta (TRb) (AID 2283809)
Procedure, shortened: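 HepG2 cells transiently transfected with multiplexed GAL4-UAS reporter units expressing chimeric zebrafish TRb–Gal4. Dosed 24 h with 3 nM 6-alpha-fluorotestosterone present; reporter mRNA measured by RT-PCR, HpaI digestion and capillary electrophoresis; gain of signal versus DMSO.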

[11] = ATG_XTT_Cytotoxicity_XSP1: Cytotoxicity Assessment in the Attagene TRANS-FACTORIAL Multi-Species (XSP1) HepG2 Assay (AID 2283810)
Procedure, shortened: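 XTT viability readout taken at 24 hours post-dosing in HepG2 liver cells co-treated with 3 nM 6-alpha-fluorotestosterone. Signal loss relative to DMSO controls reflects cytotoxicity.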

[12] = ATG_M_06_XSP2: Attagene TRANS-FACTORIAL Multi-Species (XSP2) HepG2 Assay for M06 Transcription Factor (Internal Marker) (AID 2283811);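 also: hits are increases in signal above the DMSO baseline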
Procedure, shortened: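 Cells of the human liver line HepG2 carried transfected reporter transcription units and were treated for 24 h. Induced reporter transcripts were detected by fluorescence after RT-PCR and capillary electrophoresis, with activity fitted in the gain direction against DMSO.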

[13] = ATG_M_19_XSP2: Attagene TRANS-FACTORIAL Multi-Species (XSP2) HepG2 Assay for M32 Transcription Factor (Internal Marker) (AID 2283822)
Procedure, shortened: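 Internal background marker in a multi-species nuclear receptor TRANS panel: transfected HepG2 cells exposed 24 h, with 3 nM 6-alpha-fluorotestosterone and 1.5 nM norgestrel present. Readout is RT-PCR of reporter transcripts resolved by capillary electrophoresis, gain-of-signal versus DMSO.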

[14] = target: Estrogen receptor beta (Homo sapiens) (UniProt Q92731); test: ATG_hERb_XSP2: Attagene TRANS-FACTORIAL Multi-Species (XSP2) HepG2 Assay for human Estrogen Receptor (ERb) (AID 2283813);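 also: actives raise reporter mRNA above DMSO so AC50 reflects agonist induction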
Procedure, shortened: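 Transient TRANS reporter system in HepG2: after 24 h of chemical, RNA is reverse-transcribed, reporter cDNA amplified, FAM-labelled and sized by capillary electrophoresis. Induction of the human ERb-Gal4 reporter is measured relative to DMSO.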

[15] = target: GAL4 Transcription Factor (Internal Marker), GAL4 (gene 855828) (UniProt P04386); test: ATG_GAL4_XSP2: Attagene TRANS-FACTORIAL Multi-Species (XSP2) HepG2 Assay for GAL4 Transcription Factor (Internal Marker) (AID 2283814);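 also: GAL4 reporter mRNA background control in MRTU transfected cells not a receptor target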
Procedure, shortened: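 Background-control readout: gain-of-signal fitted against DMSO. After 24 h exposure of transfected HepG2 (MRTU, GAL4-UAS reporters; 3 nM 6-alpha-fluorotestosterone, 1.5 nM norgestrel present), transcripts quantified by RT-PCR and capillary electrophoresis fluorescence.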

[16] = test system: turtle Androgen Receptor (AR), gene 101947425; test: ATG_trAR_XSP2: Attagene TRANS-FACTORIAL Multi-Species (XSP2) HepG2 Assay for turtle Androgen Receptor (AR) (AID 2283815);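 as to AC50: potency for gain of reporter signal meaning activation above DMSO baseline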
Procedure, shortened: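 Reporter transcripts were quantified via RT-PCR and capillary electrophoresis and fitted upward against DMSO. Transiently transfected human HepG2 cells carrying NR-Gal4 chimeras were exposed 24 h, with 3 nM 6-alpha-fluorotestosterone plus 1.5 nM norgestrel added.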

[17] = test system: chicken Androgen Receptor (AR), gene 422165; test: ATG_chAR_XSP2: Attagene TRANS-FACTORIAL Multi-Species (XSP2) HepG2 Assay for chicken Androgen Receptor (AR) (AID 2283819);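 also: hits raise reporter mRNA above DMSO so potency is for activation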
Procedure, shortened: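 Readout is reporter mRNA induction via RT-PCR/capillary electrophoresis after 24 h chemical exposure, positive direction relative to DMSO. Transiently transfected HepG2 express chimeric chicken AR–GAL4; AR stimulated by 3 nM 6-alpha-fluorotestosterone and 1.5 nM norgestrel.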

[18] = test system: frog Androgen Receptor (AR), gene 399456; test: ATG_frAR_XSP2: Attagene TRANS-FACTORIAL Multi-Species (XSP2) HepG2 Assay for frog Androgen Receptor (AR) (AID 2283824);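 also: reporter mRNA from GAL4-UAS units driven by Xenopus AR-Gal4 chimera; actives raise reporter signal above DMSO so AC50 reflects agonist-like induction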
Procedure, shortened: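 Reporter transcript induction, read by RT-PCR with fluorescent capillary electrophoresis, in human liver HepG2 cells carrying an exogenous Xenopus AR-Gal4 fusion and GAL4-driven reporters; chemical exposure 24 hours, activity scored upward against DMSO controls.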

[19] = test system: zebrafish Androgen Receptor (AR), gene 100005148; test: ATG_zfAR_XSP2: Attagene TRANS-FACTORIAL Multi-Species (XSP2) HepG2 Assay for zebrafish Androgen Receptor (AR) (AID 2283825);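 also: hits raise reporter mRNA above DMSO so AC50 reflects agonist-type gain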
Procedure, shortened: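 After 24 h compound exposure in medium with 3 nM 6-alpha-fluorotestosterone plus 1.5 nM norgestrel, HepG2 cells carrying zebrafish AR–GAL4 reporter constructs were assessed for reporter mRNA gain by RT-PCR and capillary electrophoresis.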

[20] = target: Estrogen receptor (Homo sapiens) (UniProt P03372); test: ATG_hERa_XSP2: Attagene TRANS-FACTORIAL Multi-Species (XSP2) HepG2 Assay for human Estrogen Receptor (ERa) (AID 2283827)
Procedure, shortened: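 Trans-activation of exogenous human ERa-Gal4 chimera read in HepG2 as reporter transcript after 24 h exposure; medium included 3 nM 6-alpha-fluorotestosterone and 1.5 nM norgestrel. Quantified by RT-PCR with capillary electrophoresis, positive-direction fitting against DMSO.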

Measured: AC50

Chain of zebrafish Estrogen Receptor (ER1), esr1 (gene 259252) (P57717 whole entry, looked up, the tested form may be a part): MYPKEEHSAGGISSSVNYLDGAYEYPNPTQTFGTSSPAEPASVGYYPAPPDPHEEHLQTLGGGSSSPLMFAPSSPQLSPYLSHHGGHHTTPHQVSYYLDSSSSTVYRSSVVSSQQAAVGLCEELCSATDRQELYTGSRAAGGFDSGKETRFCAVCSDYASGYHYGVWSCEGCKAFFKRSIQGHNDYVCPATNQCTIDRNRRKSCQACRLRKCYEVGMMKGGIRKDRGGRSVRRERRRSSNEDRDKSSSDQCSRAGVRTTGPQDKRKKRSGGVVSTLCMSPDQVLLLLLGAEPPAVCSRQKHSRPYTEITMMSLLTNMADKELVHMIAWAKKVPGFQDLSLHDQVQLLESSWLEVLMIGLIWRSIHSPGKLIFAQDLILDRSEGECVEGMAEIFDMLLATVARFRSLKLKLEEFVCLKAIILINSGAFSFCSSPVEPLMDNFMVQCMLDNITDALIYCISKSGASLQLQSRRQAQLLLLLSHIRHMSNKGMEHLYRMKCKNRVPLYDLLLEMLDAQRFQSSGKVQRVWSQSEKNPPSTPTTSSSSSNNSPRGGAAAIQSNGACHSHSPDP
Chain of Estrogen receptor (Homo sapiens) (P03372 whole entry, looked up, the tested form may be a part): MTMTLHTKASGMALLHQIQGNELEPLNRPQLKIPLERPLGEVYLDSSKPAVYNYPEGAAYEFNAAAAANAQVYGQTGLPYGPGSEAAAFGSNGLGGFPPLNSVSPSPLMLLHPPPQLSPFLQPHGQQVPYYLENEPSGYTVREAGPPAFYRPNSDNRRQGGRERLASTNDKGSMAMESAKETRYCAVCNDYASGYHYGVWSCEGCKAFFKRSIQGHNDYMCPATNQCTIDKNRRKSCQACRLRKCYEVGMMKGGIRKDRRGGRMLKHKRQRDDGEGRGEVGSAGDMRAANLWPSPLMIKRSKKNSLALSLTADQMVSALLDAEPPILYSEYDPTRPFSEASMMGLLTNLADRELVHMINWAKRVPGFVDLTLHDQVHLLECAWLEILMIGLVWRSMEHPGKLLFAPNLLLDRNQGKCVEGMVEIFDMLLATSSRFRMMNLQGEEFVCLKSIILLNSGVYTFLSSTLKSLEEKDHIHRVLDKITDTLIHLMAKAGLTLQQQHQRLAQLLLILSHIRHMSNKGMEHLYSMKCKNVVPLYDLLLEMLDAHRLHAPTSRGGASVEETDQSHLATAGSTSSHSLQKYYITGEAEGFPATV
Chain of GAL4 Transcription Factor (Internal Marker), GAL4 (gene 855828) (P04386 whole entry, looked up, the tested form may be a part): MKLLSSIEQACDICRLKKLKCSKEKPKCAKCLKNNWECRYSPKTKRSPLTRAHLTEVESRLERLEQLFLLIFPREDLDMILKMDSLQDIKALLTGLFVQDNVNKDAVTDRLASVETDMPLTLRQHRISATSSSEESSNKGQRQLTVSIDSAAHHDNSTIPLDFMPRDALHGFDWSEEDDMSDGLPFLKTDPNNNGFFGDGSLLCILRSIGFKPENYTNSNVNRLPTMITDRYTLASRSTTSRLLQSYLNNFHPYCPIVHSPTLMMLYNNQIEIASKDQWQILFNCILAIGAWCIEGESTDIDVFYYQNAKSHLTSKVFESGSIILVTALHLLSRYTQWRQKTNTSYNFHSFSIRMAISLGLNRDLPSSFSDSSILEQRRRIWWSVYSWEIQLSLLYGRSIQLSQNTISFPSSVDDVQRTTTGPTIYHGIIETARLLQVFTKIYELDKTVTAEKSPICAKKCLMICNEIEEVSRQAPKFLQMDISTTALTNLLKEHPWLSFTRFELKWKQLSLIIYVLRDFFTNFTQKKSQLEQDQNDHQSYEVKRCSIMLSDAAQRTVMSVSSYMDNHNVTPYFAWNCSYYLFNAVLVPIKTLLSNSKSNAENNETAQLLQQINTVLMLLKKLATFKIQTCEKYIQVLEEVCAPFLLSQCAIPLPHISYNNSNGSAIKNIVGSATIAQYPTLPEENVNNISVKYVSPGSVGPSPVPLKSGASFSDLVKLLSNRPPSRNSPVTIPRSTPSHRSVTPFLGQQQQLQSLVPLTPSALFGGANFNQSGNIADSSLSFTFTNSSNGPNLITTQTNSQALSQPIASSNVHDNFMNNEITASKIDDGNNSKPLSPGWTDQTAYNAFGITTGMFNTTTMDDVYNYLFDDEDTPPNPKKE
Chain of Peroxisome proliferator-activated receptor gamma (Homo sapiens) (P37231 whole entry, looked up, the tested form may be a part): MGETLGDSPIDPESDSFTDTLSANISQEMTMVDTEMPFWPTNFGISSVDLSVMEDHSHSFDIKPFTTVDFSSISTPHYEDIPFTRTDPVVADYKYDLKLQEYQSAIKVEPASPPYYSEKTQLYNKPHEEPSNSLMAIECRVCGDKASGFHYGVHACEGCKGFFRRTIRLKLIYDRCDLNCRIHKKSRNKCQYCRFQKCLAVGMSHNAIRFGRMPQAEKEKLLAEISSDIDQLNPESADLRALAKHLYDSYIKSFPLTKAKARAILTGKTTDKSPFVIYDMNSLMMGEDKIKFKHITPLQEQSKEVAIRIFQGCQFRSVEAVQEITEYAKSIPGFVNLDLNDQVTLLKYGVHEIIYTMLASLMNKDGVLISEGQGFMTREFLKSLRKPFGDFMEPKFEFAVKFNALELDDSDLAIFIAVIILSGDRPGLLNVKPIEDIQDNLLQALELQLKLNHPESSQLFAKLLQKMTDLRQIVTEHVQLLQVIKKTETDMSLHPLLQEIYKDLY
Chain of chicken Estrogen Receptor (ERa), ESR1 (gene 396099) (P06212 whole entry, looked up, the tested form may be a part): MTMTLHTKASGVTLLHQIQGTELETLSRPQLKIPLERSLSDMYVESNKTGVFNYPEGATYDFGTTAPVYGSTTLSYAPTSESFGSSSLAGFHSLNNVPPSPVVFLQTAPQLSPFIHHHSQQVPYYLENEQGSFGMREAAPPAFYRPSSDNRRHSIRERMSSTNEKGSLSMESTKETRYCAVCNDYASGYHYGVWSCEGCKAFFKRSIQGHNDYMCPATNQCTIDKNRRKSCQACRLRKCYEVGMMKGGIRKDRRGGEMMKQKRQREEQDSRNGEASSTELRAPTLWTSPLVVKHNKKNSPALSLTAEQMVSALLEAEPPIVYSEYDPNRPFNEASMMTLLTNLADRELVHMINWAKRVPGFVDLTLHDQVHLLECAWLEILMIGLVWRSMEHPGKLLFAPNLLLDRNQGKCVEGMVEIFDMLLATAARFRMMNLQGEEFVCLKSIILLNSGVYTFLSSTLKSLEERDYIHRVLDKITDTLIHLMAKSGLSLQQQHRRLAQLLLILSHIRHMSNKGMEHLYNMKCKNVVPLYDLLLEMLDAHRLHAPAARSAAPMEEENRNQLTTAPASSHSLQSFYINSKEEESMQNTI
Chain of human Thyroid hormone Receptor beta (TRb), THRB (gene 7068) (P10828 whole entry, looked up, the tested form may be a part): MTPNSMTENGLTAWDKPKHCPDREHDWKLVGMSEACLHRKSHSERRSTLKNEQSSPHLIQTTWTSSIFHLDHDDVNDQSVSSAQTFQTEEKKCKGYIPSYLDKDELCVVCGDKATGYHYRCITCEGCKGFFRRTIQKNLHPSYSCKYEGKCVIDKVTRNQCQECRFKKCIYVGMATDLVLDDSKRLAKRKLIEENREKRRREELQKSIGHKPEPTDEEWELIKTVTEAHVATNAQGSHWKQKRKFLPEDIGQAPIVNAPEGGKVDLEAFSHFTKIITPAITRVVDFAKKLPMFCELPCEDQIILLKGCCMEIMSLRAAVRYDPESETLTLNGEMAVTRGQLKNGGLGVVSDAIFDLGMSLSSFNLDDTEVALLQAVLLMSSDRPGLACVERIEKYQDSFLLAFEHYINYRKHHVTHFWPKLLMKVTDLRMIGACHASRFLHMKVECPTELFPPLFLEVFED
Chain of Estrogen receptor beta (Homo sapiens) (Q92731 whole entry, looked up, the tested form may be a part): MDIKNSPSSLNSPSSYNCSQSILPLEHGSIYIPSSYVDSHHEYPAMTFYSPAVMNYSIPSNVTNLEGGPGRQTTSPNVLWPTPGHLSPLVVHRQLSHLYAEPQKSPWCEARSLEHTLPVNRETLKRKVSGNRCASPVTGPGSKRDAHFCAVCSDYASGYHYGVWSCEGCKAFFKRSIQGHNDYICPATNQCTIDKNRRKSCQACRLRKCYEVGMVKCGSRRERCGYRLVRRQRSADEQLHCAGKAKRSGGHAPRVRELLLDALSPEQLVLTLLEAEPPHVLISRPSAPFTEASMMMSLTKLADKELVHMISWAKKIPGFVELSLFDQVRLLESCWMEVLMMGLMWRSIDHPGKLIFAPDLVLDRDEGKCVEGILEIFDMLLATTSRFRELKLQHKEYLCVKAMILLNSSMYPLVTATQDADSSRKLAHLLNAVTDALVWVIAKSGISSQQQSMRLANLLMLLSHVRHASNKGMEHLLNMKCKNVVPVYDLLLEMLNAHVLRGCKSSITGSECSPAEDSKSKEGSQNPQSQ
Chain of zebrafish Thyroid Hormone Receptor beta (TRb), thrb (gene 30607) (Q9PVE4 whole entry, looked up, the tested form may be a part): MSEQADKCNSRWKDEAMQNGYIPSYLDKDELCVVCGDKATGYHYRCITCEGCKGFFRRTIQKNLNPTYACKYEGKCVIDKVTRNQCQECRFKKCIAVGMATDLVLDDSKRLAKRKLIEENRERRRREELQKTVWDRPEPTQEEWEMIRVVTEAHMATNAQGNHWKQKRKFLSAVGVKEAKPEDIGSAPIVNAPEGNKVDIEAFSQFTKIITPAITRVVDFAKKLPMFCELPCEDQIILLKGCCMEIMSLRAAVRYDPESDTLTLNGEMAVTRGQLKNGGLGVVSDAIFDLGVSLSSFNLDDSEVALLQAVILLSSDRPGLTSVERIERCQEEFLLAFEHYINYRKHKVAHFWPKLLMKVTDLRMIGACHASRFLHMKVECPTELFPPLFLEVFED

O=c1cc(-c2ccc(O)cc2)oc2cc(O)cc(O)c12
inactive: [1] | [5]
active: [1] 1.51 µM | [2] 2.58 µM and 764 nM | [3] 1.67 µM and 768 nM | [4] 1.1 µM and 677 nM | [5] 767 nM | [6] 1.69 µM and 1.07 µM | [7] 3.85 µM and 215 nM | [8] 27.8 µM and 12.8 µM

CC/C(=C(\c1ccccc1)c1ccc(OCCN(C)C)cc1)c1ccccc1
active: [11] 26.1 µM
inactive: [9] | [10] | [12] | [4] | [5] | [13]

CCCCCCCCOC(=O)c1ccc(O)cc1
inactive: [12] | [14] | [16] | [2] | [17] | [19]
active: [1] 17.1 µM and 1.5 µM | [15] 49.4 µM | [16] 33.4 µM | [3] 18 µM and 788 nM | [4] 11 µM and 3.51 µM | [17] 33.4 µM | [5] 20.9 µM and 2.94 µM | [6] 14.9 µM and 2.94 µM | [18] 33.4 µM | [20] 21.2 µM and 3.19 µM | [7] 9.18 µM and 803 nM

C#C[C@]1(O)CC[C@H]2[C@@H]3CCc4cc(O)ccc4[C@H]3CC[C@@]21C
active: [1] 6.94e-05 µM | [2] 2.55 nM | [4] 4.88e-05 µM | [6] 0.000204 µM | [7] 1.35 nM
inactive: [9] | [10] | [11] | [12] | [8]

CCCCCC(=O)O[C@]1(C(C)=O)CC[C@H]2[C@@H]3CCC4=CC(=O)CC[C@]4(C)[C@H]3CC[C@@]21C
active: [4] 172 µM | [6] 7.02 µM | [8] 2.88 µM and 2.34 µM
inactive: [12] | [15] | [2] | [5] | [7]

CC(C)(C)c1ccc(S)cc1
active: [4] 100 µM | [6] 179 µM | [8] 3.68 µM
inactive: [12] | [1] | [15] | [16] | [2] | [3] | [17] | [5] | [20] | [8]
